ssDAF-12 act = S. stercoralis DAF-12 nuclear receptor activators, primary screen, cell-based, luminescence, HEK293, GRIP1 co-expression, lit1-tk-luc; activation, % at 6.8 µM; 370,000 compounds, 1% hits; AID 652126, 2013; Nuclear hormone receptor DAF-12 (Strongyloides stercoralis); HEK293 ssDAF-12/GRIP1 lit1-tk-luc reporter; % of 3 µM dafachronic acid response;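 active = activation above the mean over all tested compounds plus 3 SD, cut at about 0.9% in these data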;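 note: 0% = DMSO-only wells and 100% = 3 µM delta7-dafachronic acid wells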
hgDAF12 agonist = H. glycines DAF-12 receptor agonists, primary screen, cell-based, luminescence, HEK293, GAL4 fusion, UAS-luciferase. 370,000 compounds, 1.8% hits. activation, % at 6.8 µM. HEK293 GAL4-hgDAF12 UAS-luciferase reporter, agonist luminescence; normalized to butyrate control;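 active = activation above a cutoff set at the mean of all screened compounds plus 3 SD, cut at about 10% in these data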;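 note: 0% = DMSO wells and 100% = sodium butyrate wells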
DAX1 inh-1 = DAX1 (NR0B1) inhibitors on StAR promoter, primary screen, cell-based, luminescence, SF-1 (NR5A1), full-length DAX-1 | inhibition, % at 6.8 µM | 370,000 compounds, 1.1% hits | HEK293T StAR-luciferase reporter, SF-1/DAX-1 repression relief | AID 652010, 2013;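 active = inhibition above the mean over all tested compounds plus 3 SD, cut at about 3.6% in these data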;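 note: 0% = DAX-1 cells with DMSO and 100% = cells lacking DAX-1 with DMSO; higher inhibition means more luminescence from relief of DAX-1 repression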
hcDAF-12 act = H. contortus DAF-12 nuclear receptor activators, primary screen, cell-based, luminescence, HEK293, lit1-tk-luc reporter; activation, % at 6.8 µM; HEK293 hcDAF-12 lit1-tk-luc reporter; 0% DMSO, 100% Δ7-dafachronic acid; 370,000 compounds, 1.4% hits; AID 652067, 2013;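 active = activation above the mean of all tested compounds plus 3 SD, cut at about 5.5% in these data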;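 note: 100% = response to 3 µM Δ7-dafachronic acid high control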
DAX1 inh-2 = DAX1 (NR0B1) inhibitors, primary screen, cell-based, HEK293, Gal4-DAX1, luciferase luminescence | inhibition, % at 6.75 µM | Nuclear receptor subfamily 0 group B member 1 (Homo sapiens), P51843 | HEK293 Gal4-DAX1 luciferase reporter | 340,000 compounds, 0.99% hits;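 active = inhibition above the mean over all tested compounds plus 3 SD, cut at about 4.2% in these data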;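 note: 0% = DAX1-transfected cells with DMSO and 100% = empty-vector control cells with DMSO; inhibition shows as a rise in luminescence from relieved DAX1 repression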
Target sequence (P51843 207-470 limits assumed): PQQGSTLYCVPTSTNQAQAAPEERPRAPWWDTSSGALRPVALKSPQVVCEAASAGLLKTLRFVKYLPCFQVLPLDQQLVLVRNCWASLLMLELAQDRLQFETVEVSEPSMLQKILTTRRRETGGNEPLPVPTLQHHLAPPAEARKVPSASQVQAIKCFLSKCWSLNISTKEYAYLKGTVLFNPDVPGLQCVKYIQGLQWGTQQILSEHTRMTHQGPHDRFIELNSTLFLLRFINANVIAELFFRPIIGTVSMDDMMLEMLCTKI
SMARCA2 activ = SMARCA2 (BRM) function activators, primary screen, cell-based, luminescence, high throughput; MG213 cells, MMTV-luciferase reporter, dexamethasone, overnight; activation, % at 9.1 µM; 370,000 compounds, 1% hits; AID 652017, 2013; in the data active = activation above about 7.8%;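 note: 0% = vehicle wells and 100% = reference activator wells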
* = called active by the depositor; nt = no result given; ! = a repeat was not active. Sampled rows, rich in hits. Any-hit rate of the full collection: about 4.8%.

SMILES | ssDAF-12 act | hgDAF12 agonist | DAX1 inh-1 | hcDAF-12 act | DAX1 inh-2 | SMARCA2 activ
Cc1ccc2oc(-c3cccc(NC(=O)/C=C/c4cccc([N+](=O)[O-])c4)c3C)nc2c1 | 0 | 9 | 1 | 6.2* | 0 | 3
Cc1ccc(-n2c(SCC(=O)Nc3ccccc3-c3ccccc3)nnc2-c2cnccn2)cc1 | -1 | -3 | -1 | -4 | nt | -4
NC(=O)c1ccsc1NC(=O)c1cccs1 | -1 | 4 | 2 | 3 | 0 | -1
Cc1c(NC(=O)/C(C#N)=C/c2ccccc2)c(=O)n(-c2ccccc2)n1C | -1 | 0 | 0 | 0 | -1 | -1
CCOC(=O)C1CCCN(C(=O)c2cc(-c3ccc(C)cc3)on2)C1 (configuration not stated) | -2 | -2 | 0 | -1 | 0 | -3
COc1cccc(NC(=S)N(CCCN2CCCC2)Cc2cccn2Cc2ccc(Cl)cc2)c1 | nt | nt | nt | nt | 4.4* | nt
Cc1cccc(NC(=S)N/C(=N/S(=O)(=O)c2ccccc2)c2ccccc2)c1 | 1 | 12*! | 1 | -1 | 1 | 5
CC(C)Cn1c(Br)nc2c1c(=O)n(CCC#N)c(=O)n2C | -1 | 0 | -1 | -2 | 4.3* | 0
CC(C)(C)NC(=O)C(c1ccnc2ccccc12)n1c(=O)c(-c2ccco2)nc2ccccc21 (configuration not stated) | 0 | -1 | 4.0* | 3 | nt | -1
Cc1cccc(-n2nc(C)c3c(C(=O)O)cc(-c4cccs4)nc32)c1 | -1 | 2 | -1 | 0 | 4.6* | 1
Cc1ccc(-c2csc(NC(=S)NC(=O)c3cccs3)n2)cc1 | -1 | 2 | 0 | 2 | 0 | 1
Cc1ccc(CNC(=S)N2CCOCC2)cc1 | -1 | -2 | -1 | 3 | 1 | -2
O=C(/C=C/c1ccccc1)Nc1cccc(C(=O)O)c1 | -1 | 13* | 4.4* | 3 | -8 | 4
CC1(C)CC[C@]2(C(=O)O[C@@H]3OC(CO)[C@@H](O)[C@H](O)[C@H]3O)CC[C@]3(C)C(=CCC4[C@@]5(C)CC[C@H](O[C@@H]6OC(C(=O)O)[C@@H](O)[C@H](O)[C@H]6O)C(C)(C)C5CC[C@]43C)[C@@H]2C1 (some centres not stated) | -1 | 2 | 0 | -1 | -2 | -4
CCOC(=O)/C(=N/O)C1=NC(C)(C)Cc2cc(C)c(C)cc21 | -1 | -2 | 0 | -2 | 2 | 2
COc1ccc(-n2c(N)c(C(=O)NCc3ccco3)c3nc4ccccc4nc32)cc1OC | -1 | -2 | 0 | -2 | -1 | 8.4*
CCOC(=O)c1sc(NC(=O)CSc2nncn2C)nc1C | -2 | 4 | 0 | 1 | 5.2* | 2
Cc1cc(C)c(C#N)c(SCC(=O)Nc2cc(C)on2)n1 | 0 | 11* | 3 | 3 | 2 | 3
C#CCOC(=O)C[N+](C)(C)CC#Cc1ccccc1 | -1 | 6 | 0 | -1 | 8.6* | -4
C/C(=N\NC(=S)NC1CCCCC1)c1ccc(Cl)c(Cl)c1 | -2 | -2 | 0 | -1 | 25* | -1
CC(=O)Cn1cnc2c(cnn2-c2ccc(F)cc2)c1=O | 1.0* | 4 | 2 | -1 | 1 | -5
COc1ccccc1C(=O)OCC(=O)N1CCC(Cc2ccccc2)CC1 | -1 | 3 | 1 | 2 | 1 | 2
CCN1CCN(Cc2ccc(NC(=O)Nc3ccccc3)cc2)CC1 | nt | nt | nt | nt | 3 | nt
C=CCN1C(=O)C2(OCCCO2)c2cccc(C)c21 | -1 | -2 | 0 | -1 | 0 | -2
NNc1nc(-c2ccccc2)cs1 | 0 | 4 | 1 | 6.0* | 2 | 5
CC(=O)N[C@@H](Cc1c[nH]c2ccccc12)C(=O)OCc1ccc(C#N)cc1 | -1 | 0 | 0 | 0 | -1 | -1
O=S(=O)(NCc1ccccc1)[C@@H]1CC2C=CC1C2 (some centres not stated) | -1 | -1 | 0 | 0 | 1 | 0
CC(=O)Nc1ccc(NC(=S)Nc2ccccc2)cc1 | -1 | -2 | 0 | 1 | 0 | 0
